FadD28 binding: inhibitors of FadD28 bisubstrate probe binding, primary screen, biochemical, fluorescence polarization, single point. 360,000 tested, 0.22% active. inhibition, % at 12.5 µM. AID 588549, 2011. Mycobacterium tuberculosis FadD28 fatty-acid-AMP ligase; in the data active = inhibition above about 8.5%, passing the limit was not always enough
Mtb BioA inh: M. tuberculosis BioA enzyme inhibitors, primary screen, biochemical, plate reader, single point, HTS; 7,8-diaminopelargonic acid synthase BioA (Mycobacterium tuberculosis); purified M. tuberculosis BioA enzyme; inhibition, % at 9.99 µM; 360,000 tested, 0.096% active; AID 602481, 2012; in the data active = inhibition above about 40%
Rv3671c protease: Rv3671c serine protease inhibitors, primary screen, biochemical, fluorescence polarization, M. tuberculosis H37Rv; P9WHR9; inhibition, % at 5.96 µM; 320,000 tested, 0.048% active; in the data active = inhibition above about 38%;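 also: extracellular domain of Rv3671c used as enzyme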
Target sequence (P9WHR9 whole entry, looked up, the tested form may be a part): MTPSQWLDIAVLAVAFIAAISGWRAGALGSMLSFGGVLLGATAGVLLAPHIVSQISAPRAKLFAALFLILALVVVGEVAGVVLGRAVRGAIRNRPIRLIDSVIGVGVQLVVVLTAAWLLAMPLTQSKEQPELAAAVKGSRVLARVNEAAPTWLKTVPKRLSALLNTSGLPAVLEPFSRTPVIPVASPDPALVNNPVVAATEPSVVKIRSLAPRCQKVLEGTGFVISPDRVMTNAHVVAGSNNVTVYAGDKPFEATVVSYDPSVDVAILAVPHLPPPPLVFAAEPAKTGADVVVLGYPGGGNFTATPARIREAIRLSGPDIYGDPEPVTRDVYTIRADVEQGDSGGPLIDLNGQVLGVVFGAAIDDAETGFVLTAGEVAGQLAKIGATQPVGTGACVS
UGM FP inh: M. tuberculosis UGM enzyme inhibitors, primary screen, biochemical, fluorescence polarization, single point. UDP-galactopyranose mutase (Mycobacterium tuberculosis (strain ATCC 25618 / H37Rv)), …. purified UGM, fluorescence polarization probe displacement. inhibition, % at 10 µM. 320,000 tested, 0.06% active. AID 504406, 2011; in the data active = inhibition above about 10%, passing the limit was not always enough
RecA intein inh: Mtb RecA intein splicing inhibitors, primary screen, biochemical, fluorescence, HTS; inhibition, % (no concentration beside the values); 290,000 tested, 0.75% active; cell-free RecA intein splicing; in the data active = inhibition above about 30%
TcdB inh: TcdB glycohydrolase inhibitors, primary screen, biochemical, single point, plate reader; Toxin B (Clostridioides difficile), P18177; TcdB glycohydrolase enzymatic assay; 350,000 tested, 0.24% active; inhibition, % at 9.99 µM; in the data active = inhibition above about 10%
Hits are given with their value; – = inactive; · = no result shown; ! = repeats disagree. Most compounds without a hit are left out; they make up all but 0.97% or so of the library.

SMILES	FadD28 binding	Mtb BioA inh	Rv3671c protease	UGM FP inh	RecA intein inh	TcdB inh
CN1[C@H](C(=O)NCc2ccccn2)[C@@H](CO)[C@@H]2Cn3c(ccc(-c4cccc(F)c4)c3=O)[C@@H]21	·	–	·	·	·	–
O=C(Nc1ccccc1)N1C[C@H]2[C@@H](c3ccccc31)[C@@H](CO)N2C(=O)c1ccncc1	·	–	·	·	·	–
CCN1C(=O)CS/C1=N\S(=O)(=O)c1ccc(Cl)cc1	–	–	–	–	–	–
C[C@H](CO)N1C[C@H](C)[C@@H](CN(C)C(=O)CCCN(C)C)OCCCC[C@H](C)Oc2ccc(NC(=O)CCCN(C)C)cc2C1=O	·	–	·	·	·	–
CN(NC(=O)c1cccc(Cl)c1)c1nc(-c2ccccc2)nnc1C(F)(F)F	–	·	–	–	–	·
COC(=O)C[C@H]1CC[C@H]2[C@@H](COc3ccc(NC(=O)c4ccc(OC)cc4)cc3C(=O)N2C)O1	·	·	·	·	·	–
O=C1NC(=S)N(c2ccccc2)C(=O)/C1=C/c1ccco1	11	–	–	–	–	–
COc1ccc(-c2csc(NC(=O)c3ccccc3F)c2C(=O)O)cc1	–	·	–	–	–	10.6
CCCC(=O)Nc1ccc2c(c1)OC[C@H](C)N(CC1CCCC1)C[C@H](C)[C@@H](OC)CN(C)C2=O	·	–	·	·	·	29.5
Fc1ccc(/C=C\c2nccc3c2[nH]c2ccccc23)cc1	–	–	–	–	–	12
CCCCCCC[n+]1ccc(-c2cc[n+](CCCCCCC)cc2)cc1	–	–	–	–	–	–
O=C(CCCN1C(=O)/C(=C/c2cccs2)SC1=S)Nc1ccccc1O	–	–	–	–	–	–
O=[N+]([O-])c1cccc(C(=Nc2ccccc2Cl)NO)c1	–	–	–	–	–	·
O=C(C[C@@H]1CC[C@@H]2[C@H](COC[C@@H](O)CN2C(=O)c2ccccn2)O1)NC1CCC1	·	–	·	·	·	26.6
CNC[C@H]1OCCCC[C@@H](C)Oc2ccc(NC(=O)Nc3ccc(F)cc3)cc2C(=O)N([C@@H](C)CO)C[C@H]1C	·	–	·	·	·	–
CCCCCCCOC(=O)c1ccc(OC(=O)c2cccnc2)cc1	–	·	–	–	63.8	·
O=C(O)c1ccc(-c2ccc(/C=C3\NC(=O)N(Cc4ccc(Cl)cc4)C3=O)o2)cc1Cl	16.5	–	·	·	–	–
C[C@H](CO)N1C[C@H](C)[C@@H](CN(C)CC2CCCCC2)OCCCC[C@H](C)Oc2ccc(N(C)C)cc2C1=O	·	–	·	·	·	–
CC1(C)Cc2nc(Cl)c(C#N)cc2CO1	–	–	–	–	–	10
COc1cccc(C(=O)C2CCCN(Cc3ccc(F)cc3)C2)c1 (stereo unspecified)	–	–	–	–	–	12.7
CCCCOc1[nH]c2nc(-c3ccco3)n(Cc3ccco3)c(=N)c2c1C#N	10.9	·	–	–	–	·
COCC#Cc1ccc2c(c1)O[C@@H](CN(C)C(=O)C1CC1)[C@H](C)CN([C@@H](C)CO)S2(=O)=O	·	–	·	·	·	–
COc1cccc(N2C(=O)NC(=O)/C(=C/c3ccc([N+](=O)[O-])s3)C2=O)c1	18	–	–	–	–	–
CC(=NCCCn1ccnc1)c1c(-c2ccccc2)[nH]n(-c2nc3ccccc3s2)c1=O	–	41	–	–	–	·
CNC(=S)N/N=C/c1c(C(=O)OC)cnn1-c1ccc(F)cc1F	–	–	–	–	–	12
SMILES	FadD28 binding	Mtb BioA inh	Rv3671c protease	UGM FP inh	RecA intein inh	TcdB inh
O=C(NC[C@@H]1CC[C@@H]2[C@@H](CN2S(=O)(=O)c2ccccc2)O1)NC1CCCCC1	·	·	·	·	·	–
O=C1Nc2ccc(Br)cc2C1Cc1ccccc1F (stereo unspecified)	–	–	–	–	–	28.2
COc1cccc(NC(=O)CN(C)C(=O)c2cc3c(s2)CCCC3)c1	–	–	–	–	·	–
CC(C)(C)C(=O)Nc1sc(-c2ccccc2)cc1C(=O)O	–	–	–	–	–	–
O=C1C2C3CCC(C3)C2C(=O)N1c1ccc(OS(=O)(=O)c2ccccc2)cc1 (stereo unspecified)	–	·	–	–	–	–
CC(=O)N(C)C[C@H]1Oc2cc(/C=C/c3ccccc3)ccc2S(=O)(=O)N([C@@H](C)CO)C[C@@H]1C	·	–	·	·	·	–
Cc1cc(N)ccc1NC(=O)c1ccccc1	–	–	–	–	–	·
O=C(Nn1c(O)c(C=C2N=c3ccccc3=N2)sc1=S)c1ccc(Cl)cc1	48.2	·	–	–	–	·
COc1ccc2c3c([nH]c2c1)[C@@H](CO)N(S(C)(=O)=O)CC31CCN(C(=O)Cc2cccnc2)CC1	·	·	·	·	·	–
O=C(CCCN1C(=O)/C(=C\c2ccco2)SC1=S)Nc1ccc(O)cc1C(=O)O	40	–	–	–	–	–
Cn1c(CC2C(=O)Nc3ccc(Br)cc32)nc2ccccc2c1=O (stereo unspecified)	–	–	–	–	–	–
O=[N+]([O-])c1cc(C(F)(F)F)ccc1NCCc1c[nH]c2ccc(O)cc12	12	–	–	–	–	·
CC1=NN(c2ccccc2)C(=O)/C1=C\c1ccc(Oc2ccc([N+](=O)[O-])cc2[N+](=O)[O-])cc1	–	·	–	–	84	–
O=C(C[C@@H]1C[C@@H]2c3cc(NC(=O)Nc4ccccc4)ccc3O[C@@H]2[C@H](CO)O1)NCc1ccccc1	·	–	·	·	·	–
O=C(CSc1ccccc1)Nc1cc(S(=O)(=O)N2CCOCC2)ccc1N1CCOCC1	–	·	–	–	–	12
CO[C@H]1CN(C)C(=O)c2cc(NC(=O)C3CC3)ccc2OC[C@H](C)N(Cc2ccccc2)C[C@@H]1C	·	–	·	·	·	–
Cc1csc(N/N=C/c2ccc(O)c([N+](=O)[O-])c2)n1	9.3	–	–	–	–	·
Cc1nnc(N/N=C/c2cccc(OCc3ccc(Cl)c(Cl)c3)c2)n1N	–	–	–	–	74	·
O=S(=O)(N=C1C=CC(=NS(=O)(=O)c2ccccc2)c2ccccc21)c1ccccc1	–	–	·	·	·	–
COc1ccc(-c2csc(Nc3ccc(S(=O)(=O)Nc4cc(OC)nc(OC)n4)cc3)n2)cc1	11.9	–	–	–	–	·
